Screening results deposited in PubChem by Milwaukee Institute for Drug Discovery.
HCV NS3h FP = blocks HCV NS3 helicase binding to DNA; NS3h Cy5-dT15 DNA binding, fluorescence polarization; inhibition, % at 100 µM; actives 1.6% (n = 16,000);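 active = inhibition above the average over every tested compound plus 3 SD, cut at about 40% in these data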
Cy5 interf NS3h = counter-screen for HCV NS3 helicase inhibitors: fluorescence interference; Cy5-dT15 DNA with NS3h; actives lie on both sides; signal over control mean, under 1 quenches; fluorescence interference ratio at 100 µM; actives 6% (n = 16,000); AID 720488;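 active = compound fluorescence over control fluorescence at most 0.8, a quencher, or at least a set upper limit, an enhancer; inactive = ratio between 0.8 and the set upper limit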
* hit, by the source's call. Shown are actives, neighbours in structure and some others; about 6.9% of the full set was active somewhere.

SMILES | HCV NS3h FP | Cy5 interf NS3h
Cc1ccc2nsnc2c1NC(=O)S(=O)(=O)c1ccccc1 | -2 | 1
COc1cc(NC(=O)COc2ccc3ccccc3c2)cc(OC)c1 | 18 | 1.1
CCOc1ccccc1NC(=O)c1cc2cc([N+](=O)[O-])ccc2oc1=O | 7 | 0.97
CCc1cc2c(C)c(CC)c(=O)oc2cc1OCC(C)=O | -4 | 1
CCN(CC)c1ccc(C2Nc3ccccc3NC3=C2C(=O)CC(c2ccc(OC)cc2)C3)cc1 (stereo not given) | 12 | 0.9
O=c1c2c(nc3cc(-c4cccc(F)c4)[nH]n13)CCCC2 | 10 | 1.1
COCCCNC(=O)c1ccc(CN(c2ccccc2)S(C)(=O)=O)cc1 | 8 | 0.79*
CCOc1ccc(NC(=O)c2ccc(C)c([N+](=O)[O-])c2)cc1 | 5 | 1
CSc1nsc(SC)c1NC(=O)OCCN1CCOC1=O | 3 | 1
Nc1nnnn1/N=C\c1ccc(OCc2ccccc2)cc1 | -5 | 1.1
CCN(CC)CCN1C(=O)C(O)=C(C(=O)/C=C/c2ccccc2)C1c1ccc(Br)cc1 (stereo not given) | 8 | 1.1
O=S(=O)(Nc1ccc(O)cc1)c1ccc(Br)cc1 | 1 | 1
CCC(C)c1ccc(OCCOc2ccc(C=C3C(=O)NC(=S)NC3=O)cc2)cc1 (stereo not given) | 46* | 0.92
CN(C)c1ccc(C(=O)NCc2ccc(S(N)(=O)=O)cc2)cc1 | 11 | 1.1
CC1=NN(c2ccc(S(N)(=O)=O)cc2)C(=O)/C1=C\c1ccc(-c2ccc(Cl)cc2)o1 | 0 | 0.91
CN1CCN(C(=O)c2cnn3c2NC(c2ccc(Br)cc2)CC3C(F)(F)F)CC1 (stereo not given) | 2 | 1
CCOc1cc(/C=C2\SC(=S)N(C(C)C)C2=O)ccc1O | 14 | 0.89
CCOC(=O)C(CC(C)C)NC(=O)C(Cc1ccccc1)N1C(=O)c2ccccc2C1=O (stereo not given) | 18 | 0.94
CC(C)NC(=O)c1cnn2c1NC(c1ccc(Br)cc1)CC2C(F)(F)F (stereo not given) | 10 | 1.1
CCN1C(=O)/C(=C\c2cc(OC)ccc2OC)SC1=S | 9 | 0.76*
N/C(=N/OC(=O)c1ccc(Br)cc1)c1ccc(Cl)cc1 | 7 | 1
Cc1ccc(NC(=O)COc2ccc3ccccc3c2)cc1 | 11 | 1.4*
COc1ccc(C(=O)N2CCC(c3ccccc3)C2)cc1 (stereo not given) | 3 | 1
N/C(=N/OC(=O)c1ccccc1F)c1ccc([N+](=O)[O-])cc1 | -6 | 0.78*
O=C1OC2C=CC(Br)=CC2C=C1C(=O)N1CCSC1c1ccc2c3c(cccc13)CC2 (stereo not given) | 13 | 1
SMILES | HCV NS3h FP | Cy5 interf NS3h
O=C(Nc1ccc(Br)cn1)c1cc2n(n1)C(C(F)(F)F)CC(c1ccccc1)N2 (stereo not given) | 24 | 0.7*
O=C1NC(=O)N(c2ccccc2)C(=O)/C1=C\c1cccc(OCc2ccccc2F)c1 | 14 | 1
COc1ccc(C2CC(C(F)(F)F)n3ncc(C(=O)Nc4cc(Cl)ccc4O)c3N2)cc1OC (stereo not given) | 6 | 0.99
Cc1cc2c(Nc3c([N+](=O)[O-])ccc4c3=NC3(CCCCC3)N=4)cccc2nn1 | 6 | 0.95
COc1ccc(/C=C2/SC(=S)N(CCCC(=O)OCCN(C)C)C2=O)cc1 | 4 | 0.8*
CC1=NN(C(=O)c2ccc(Cl)cc2)C(O)(c2cccnc2)C1 (stereo not given) | -4 | 0.96
CCOc1cc(OCC)cc(C(=O)Nc2ccc(C)cc2[N+](=O)[O-])c1 | 0 | 1
Cc1ccc2nc3nc(C)cc(C)c3c(N)c2c1 | -5 | 0.71*
Nc1nnnn1/N=C\c1ccc(C=O)cc1 | -9 | 0.71*
Cc1ccc(/C=C2/NC(=S)NC2=O)s1 | 20 | 1.1
CC(C)(C)OC(=O)c1ccc([N+](=O)[O-])cc1 | 1 | 1
CCc1ccc(OCC(=O)Nc2ccc(F)c([N+](=O)[O-])c2)cc1 | 12 | 0.96
COc1cc(Br)cc(/C=C2\C(=O)NN(c3ccccc3)C2=O)c1O | 45* | 0.82
Cc1ccc(NC(CC(=O)O)C(=O)O)cc1 (stereo not given) | -16 | 0.94
COc1ccc(C2NC(c3ccc(OC)cc3)C(c3ccccc3)C(=O)C2c2ccccc2)cc1 (stereo not given) | 18 | 0.72*
CC(=O)Nc1ccc(Oc2ccc(C(=O)O)c(C(=O)O)c2)cc1 | 1 | 1
COc1ccc(NC(=O)CN(c2ccc(Cl)cc2)S(=O)(=O)c2ccccc2)cc1 | 11 | 1
O=[N+]([O-])c1ccccc1NC(=NS(=O)(=O)c1ccccc1)c1ccccc1 | 5 | 0.99
O=C(O)C(Cc1ccccc1)N1C(=O)/C(=C/C(Cl)=C/c2ccc([N+](=O)[O-])cc2)SC1=S (stereo not given) | -2 | 0.78*
O=C(Nc1ccc(Cl)cc1)Nc1nnc(-c2cccs2)s1 | 14 | 0.69*
COc1ccc(Br)cc1/C=C1/SC(=S)N(Cc2ccccc2)C1=O | 1 | 0.69*
CC(C)(NO)/C(=N\O)c1ccc(Br)cc1 | -4 | 0.94
O=c1c2c(nc3cc(-c4cccc(Cl)c4)[nH]n13)CCS2 | -51 | 0.72*
O=C(NCC1CCCO1)C(=O)Nc1ccccc1F (stereo not given) | 2 | 0.99
O=C(NCC1CCCO1)c1cc2nc(-c3ccccc3)cc(-c3ccccc3)n2n1 (stereo not given) | 16 | 0.62*
SMILES | HCV NS3h FP | Cy5 interf NS3h
CC(=O)c1ccc(N2C(=O)c3ccccc3C2=O)cc1 | 8 | 1
CC(C)C(=O)Nc1ccc2oc(-c3ccc(Cl)cc3)nc2c1 | 10 | 0.5*
N/C(=N\OCC(=O)Nc1ccc(F)cc1)c1nonc1N | 0 | 1
COc1cccc(/C=C2\C(=O)NC(=O)N(c3cc(C)cc(C)c3)C2=O)c1OC | 0 | 1
O=C(Nc1ccc(-c2nc3ccccc3s2)c(O)c1)c1ccc(-c2cccc([N+](=O)[O-])c2)o1 | -61 | 0.56*
O=C(Oc1ccc(Oc2ccccc2)cc1)c1ccc(Br)o1 | 10 | 1.2*
CCCCOc1ccc(NC(=O)CSc2nnc(-c3cccc(F)c3)n2-c2ccccc2)cc1 | 2 | 1.1
O=C(COc1ccc(Cl)cc1)Nc1cc([N+](=O)[O-])ccc1F | 10 | 0.88
O=C(c1ccccc1Br)N1N=C(c2ccccc2)CC1(O)C(F)(F)F (stereo not given) | 5 | 0.79*
Cc1ccc(NC(=O)c2cc3ccccc3cc2O)c(C)c1 | 11 | 0.77*
CC(=O)Nc1ccc(NC(=S)NC(NC(=O)c2ccc(C)cc2)C(Cl)(Cl)Cl)cc1 (stereo not given) | 6 | 0.67*
COc1cccc(-n2c(O)c(C(c3ccccn3)c3c(O)n(-c4cccc(OC)c4)c(=O)[nH]c3=O)c(=O)[nH]c2=O)c1 | 7 | 0.93
CCOc1ccc2nc(SCC(=O)Nc3cccc(C)c3)sc2c1 | 3 | 0.61*
COC(=O)c1ccc(-c2ccc(CO)o2)cc1 | -2 | 0.94
COc1cccc(N2C(=O)C(=O)C(=C(O)c3ccccc3)C2c2ccc(Br)cc2)c1 (stereo not given) | -5 | 0.9
Cc1ccccc1NC(=S)NCCOc1ccccc1Cc1ccccc1 | 10 | 0.6*
O=C(COc1ccccc1[N+](=O)[O-])Nc1ccc2oc(-c3cccc(Cl)c3)nc2c1 | -19 | 1.1
COc1cc(/C=c2\sc3nc4ccccc4n3c2=O)ccc1OC(=O)c1ccc(F)cc1 | 9 | 0.95
NC(=O)COc1ccc(/C=c2/sc3n(c2=O)CCCN=3)cc1 | 10 | 1.2*
O=C(CSc1ncn(-c2ccccc2)n1)c1ccc(Br)cc1 | 4 | 0.99
